From PubChem BioAssay
BLM helicase inh – Bloom syndrome helicase (human) inhibition. Potency, µM (titrated, usually from 56.1 µM), without a hit: top-dose activity change, negative = inhibition, actives largely listed as inhibitors. recombinant BLM DNA unwinding, fluorescence dequenching. actives 0.2% (n = 350,000). P54132;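 further: plate controls were vehicle for no effect and no enzyme for full effect; nearly all actives have a fitted effect of over 35% in size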
L3MBTL1 inh – blocks human L3MBTL1. Q9Y468. Potency, µM (titrated, usually from 57.1 µM), inactives show at the top dose activity, negative = inhibition, usual class: inhibitors. actives 0.66% (n = 230,000). AlphaScreen L3MBTL1–H3K9me1 peptide binding. AID 485360; further: nearly all actives have a fitted effect of over 60% in size
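AlphaScreen proximity signal between nickel-chelate acceptor and streptavidin donor beads (final 10 ug/mL) reports binding of 50 nM L3MBTL1 to 75 nM biotin-H3 K9me1 peptide; complex incubated with compounds 30 min at room temperature; cefsulodin titration as control.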
RECQ1 helicase – blocks DNA unwinding by human RECQ1; Potency, µM (top dose mostly 57.3 µM), for inactives: at the top dose activity, negative = inhibition, usual class: inhibitors; P46063; RECQ1 DNA unwinding, red fluorescence kinetic read; actives 0.54% (n = 240,000);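 further: plate controls were vehicle for no effect and no enzyme for full effect; nearly all actives have a fitted effect of over 30% in size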
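50 nM RECQ1T1 preincubated 15 min with compound in Tris pH 8.0 buffer with MgCl2, DTT, Tween-20 and 2.5 ug/ml poly(dI-dC); started with 200 nM TAMRA/BHQ-2 forked duplex and 2 mM ATP. Unwinding read as fluorescence (525/598 nm), two reads 2 h apart.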
APE1 inh-1 – APE1 (human) endonuclease inhibition | P27695 | recombinant APE1, TAMRA/BHQ-2 abasic DNA cleavage fluorescence | Potency, µM (series often up to 65.8 µM), for inactives: at the highest dose activity change, negative = inhibition, hits mostly inhibitors | actives 0.35% (n = 350,000);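 further: plate controls were vehicle for no effect and reference inhibitor for full effect; nearly all actives have a fitted effect of over 55% in size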
Target sequence (P27695 whole entry, looked up): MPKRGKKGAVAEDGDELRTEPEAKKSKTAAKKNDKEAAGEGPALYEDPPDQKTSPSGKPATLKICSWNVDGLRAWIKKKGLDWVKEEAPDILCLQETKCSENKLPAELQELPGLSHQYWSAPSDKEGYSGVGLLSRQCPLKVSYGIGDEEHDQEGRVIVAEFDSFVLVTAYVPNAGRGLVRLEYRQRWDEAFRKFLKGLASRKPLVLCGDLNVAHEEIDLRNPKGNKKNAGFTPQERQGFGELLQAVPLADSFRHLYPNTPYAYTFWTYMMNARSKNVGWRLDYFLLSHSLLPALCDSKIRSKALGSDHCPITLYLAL
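Substrate: short duplex with […] THF abasic site, 5'-TAMRA and 3'-BHQ-2, 50 nM final. APE1 at 0.75 nM, preincubated 15 min RT with compound. Fluorescence increase from first to third read measured activity.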
DNA dye displace – counter-screen for APE1 inhibitors: DNA dye displacement. AID 2564. actives 7% (n = 480). DNA fluorescent dye displacement counterscreen, fluorescence. Potency, µM (doses to about 28.5 µM), for inactives: at the highest dose activity change, negative = inhibition, most hits filed as inhibitors. shares compounds with APE1 inh-1;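 further: loss of thiazole orange fluorescence as the dye is displaced from duplex DNA; 0% = ThO with dsDNA and no compound and -100% = ThO without dsDNA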
EndoIV counter – blocks E. coli endonuclease IV DNA cleavage | shares compounds with APE1 inh-1 | E. coli Endo IV, fluorogenic AP-site DNA cleavage | Potency, µM (series often up to 27.1 µM), for inactives: at the top dose activity change, negative = inhibition, usual class: inhibitors | actives 4% (n = 560) | AID 2565;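 further: plate controls were uninhibited enzyme wells for no effect and no enzyme buffer wells for full effect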
APE1 inh-2 – APE1 (human) endonuclease inhibition, confirmation; shares compounds with APE1 inh-1; purified APE1, fluorogenic abasic-site DNA cleavage; actives 44% (n = 750); Potency, µM (titrated, usually from 57.1 µM), inactives show top-dose activity change, negative = inhibition, hits mostly inhibitors; further: nearly all actives have a fitted effect of over 30% in size
APE1 FP inh – APE1 (human) DNA binding inhibition, fluorescence polarization; shares compounds with APE1 inh-1; APE1 binding to TAMRA-labelled double-stranded DNA, fluorescence polarization displacement; Potency, µM (highest dose often 28.5 µM), inactives show at the top dose activity, negative = inhibition, actives largely listed as inhibitors; actives 7% (n = 480); AID 2573
Active calls of the source: *; i = inactive; ? = inconclusive; · = no result shown; ! = not active in a repeat; [ ] = dose if it differs, or a comment. This is a sample that favours compounds with a hit; in the whole collection about 0.78% have one here. The call rests on the fitted dose curve; in most records, active means well fitted curve in the direction sought with a large enough effect; inconclusive means small, poorly fitted or top-dose-only effect, or another doubt; inactive means no such curve, though single readings can be large; an effect the other way counts as inactive or inconclusive. Unless noted, on the % scale 0 is the no-effect control and ±100 the full control effect; potency means the concentration at half of the fitted maximal effect.

SMILES	BLM helicase inh	L3MBTL1 inh	RECQ1 helicase	APE1 inh-1	EndoIV counter	APE1 inh-2	others
Cc1noc(C)c1-c1ccc2ncnc(NCc3cccs3)c2c1	-9%	·	3%	14µM*	-52%[57.1 µM]	32µM*	DNA dye displace=?;APE1 FP inh=36%[57.1 µM]
COc1ccc(C(=O)CSc2nnc(-c3ccco3)c(-c3ccco3)n2)cc1	?	?	-26%	18µM*	1%	?	DNA dye displace=?;APE1 FP inh=?
Oc1ccc(/C=N/n2c(-c3ccco3)csc2=Nc2cccnc2)c(O)c1	-4%	-8%	0%	-3%	·	·
C=CCn1c(COc2cccc(C)c2)nnc1SCC(=O)NC(=O)NCc1ccco1	-29%	?	-20%	?	0%	?	DNA dye displace=-7%;APE1 FP inh=-23%
C/C(=N\Nc1ccc(Cl)c(C(=O)O)c1)c1ccc(N2CCOCC2)cc1	0%	·	·	3%	·	·
CC(=O)c1nn(-c2ccccc2)cc1C(=O)c1cccc(Br)c1	3%	4%	-3%	11%	·	·
Cc1cc(C)c(C#N)c(SCC(=O)c2ccccc2)n1	-2%	27%	?	13%	·	·
O=C(c1cc(-c2ccccc2)on1)N1CCCc2ccccc21	-15%	28%	-12%	3%	·	·
C=C(C)C(=O)OCCCCCCOc1ccc(C(=O)O)cc1	-16%	-6%	-4%	-3%	·	?
S=C(S)OC1CC2CC1C1CCCC21 (configuration not stated)	·	·	-2%	2%	-12%[57.1 µM]	-5%
Nc1cc(C(=O)O)ccc1Sc1ccccc1C(=O)O	6%	·	28%	?	·	-10%
CC(C)(C)OC(=O)N1CC23CC(c4ccc(F)cc4)C(CC2S1(=O)=O)O3 (configuration not stated)	0%	·	9%	-4%	·	·
COc1ccc(C(CC(=O)N2CCN(c3ccccc3)CC2)c2c(OC)cc(OC)c3c(-c4ccccc4)cc(=O)oc23)cc1 (configuration not stated)	2%	·	?	?	?	5.6µM*	DNA dye displace=52%;APE1 FP inh=8%
NC(=O)c1oc2ccccc2c1NC(=O)c1nc2ccccc2s1	-13%	-1%	-2%	-2%	·	?
Nc1ncc(N=Nc2cc(C(=O)O)ccc2Cl)s1	-3%	·	?	8.9µM*	96%	?	DNA dye displace=-6%;APE1 FP inh=?
CC(=O)O[C@H]1CC2(C)[C@@H](C[C@@H](O)[C@H]3[C@@]4(C)CC[C@@H](O)[C@@H](C)[C@@H]4CC[C@@]32C)C1=C(CCC=C(C)C)C(=O)O (some centres not stated)	·	·	-4%	-7%	-8%[57.1 µM]	-25%
CCc1cc2c(=O)c(-c3nc4ccccc4n3C)coc2c(CN2CCN(C)CC2)c1O	-12%	6%[11.4 µM]	?	?	·	?
Cc1cccc(C(=O)NCC(=O)OCc2cc(=O)n3nc(C4CC4)sc3n2)c1	-1%	·	·	·	·	·
CC1=CCC2C(=O)N(c3nc4ccccc4n3C)C(=O)C2C1 (configuration not stated)	3%	·	-12%	?	·	40µM*
CCCCCCCOC1(c2ccccc2)OC(=O)c2ccccc21 (configuration not stated)	-9%	29%	-7%	-2%	·	·
O=C(Oc1ccc2c(c1)OCO2)c1cc2c(s1)CCC2	3%	-91%	?	?	2%	11µM*	DNA dye displace=-16%;APE1 FP inh=?
COc1ccc(-c2coc3cc(O)ccc3c2=O)c(O)c1O	-23%	·	4µM*	3.2µM*	37%[57.1 µM]	-87%
O=c1oc2cc(OCc3ccc([N+](=O)[O-])cc3)ccc2c2c1CCCC2	2%	-11%	-3%	11%	·	·
CC(C)(C)n1ncc2c(=O)n(Cc3ccccc3C(F)(F)F)cnc21	·	·	·	0%	·	·
C=CCNC(=O)c1cc(-c2cccs2)on1	·	·	·	9%	·	·
SMILES	BLM helicase inh	L3MBTL1 inh	RECQ1 helicase	APE1 inh-1	EndoIV counter	APE1 inh-2	others
COc1ccccc1-c1nccc(NCc2cccc(C)c2)n1	1%	·	1%	0%	·	·
S=c1[nH]nc(-c2cc(-c3ccccc3)n[nH]2)n1/N=C/c1ccc(Cl)c(Cl)c1	-13%	-18%	-3%	4%	·	40µM*
COc1ccc(C2=Nn3c(nnc3-c3ccccc3C(F)(F)F)SC2)cc1O[C@H]1CCOC1	·	·	·	22%	·	·
O=C(CSc1nnc(-c2ccccc2)n1Cc1ccccc1)N1CCOCC1	-3%	6%	3%	8%	·	·
O=C1CCC([N+](=O)[O-])C(c2cccc([N+](=O)[O-])c2)N1 (configuration not stated)	0%	·	-4%	0.11µM*	-1%	-5%[24.4 µM]	DNA dye displace=-7%;APE1 FP inh=-2%
CC(CCc1ccccc1)NC(=O)CSc1n[nH]c(-c2ccc(F)cc2)n1 (configuration not stated)	-2%	·	·	·	·	·
O=C(CSc1nc2cc(Cl)c(Cl)cc2[nH]1)c1ccc2c(c1)OCO2	-15%	-15%	-2%	?	-2%	?	DNA dye displace=36%;APE1 FP inh=10%
Cc1ccccc1CNC(=O)CCSCc1cnn(-c2ccccc2)c1-n1cccc1	-8%	·	·	·	·	·
Cc1ccc(NC(=O)CSc2nc3ccccc3c3nc(CCc4c(C)n[nH]c4C)nn23)cc1F	?	·	-12%	5%	·	?
Clc1ccc(N2N=C(c3cccs3)CC2c2ccco2)cc1 (configuration not stated)	-11%	134%	-18%	12%	·	-31%
CC[C@H](C)[C@H]1O[C@]2(CC[C@@H]1C)C[C@@H]1C[C@@H](C/C=C(\C)[C@@H](O[C@H]3C[C@H](OC)[C@@H](O[C@H]4C[C@H](OC)[C@@H](O)[C@H](C)O4)[C@H](C)O3)[C@@H](C)/C=C/C=C3\CO[C@@H]4[C@H](O)C(C)=C[C@@H](C(=O)O1)[C@]34O)O2	·	·	·	10%	·	·
CO[C@H]1C[C@H](O[C@H]2[C@H](C)[C@@H](O[C@@H]3O[C@H](C)C[C@H](N(C)C)[C@H]3OC(C)=O)[C@@H](C)C[C@]3(CO3)C(=O)[C@H](C)[C@@H](OC(C)=O)[C@@H](C)[C@@H](C)OC(=O)[C@@H]2C)O[C@@H](C)[C@@H]1OC(C)=O	·	·	·	2%[21 µM]	·	·
CSc1ccc(CNC(=O)c2cc3c(=O)n(Cc4ccco4)ccc3nc2C)cc1	1%	·	·	·	·	·
COc1ccc(-c2csc(NC(=O)c3ccccc3NS(=O)(=O)c3ccc(C)cc3)n2)cc1	-21%	-8%	?	-6%	·	·
CN(C)C(=O)c1ccc(-c2ccc3ncnc(NCc4cccs4)c3c2)cc1	-5%	·	-7%	10µM*	-77%[57.1 µM]	7.9µM*	DNA dye displace=?;APE1 FP inh=22%[57.1 µM]
CCCCCC(CC)COC(=O)CC(C(=O)OCC(CC)CCCC)S(=O)(=O)O (configuration not stated)	-29%	·	·	·	·	·
